Shown are actives, neighbours in structure and some others; about 2.4% of the full set was active somewhere.
D2 PAM-1: positive allosteric modulators of human D2 dopamine receptor; DiscoveRx D2 beta-arrestin cells, luminescence, 90 min; 100% = 57 uM dopamine signal; potentiation, % (test concentration not listed); 360,000 tested, 0.23% active; in the data active = potentiation above about 50%; inconclusive = mostly about 30% to 49%
Target sequence (P14416 whole entry, looked up): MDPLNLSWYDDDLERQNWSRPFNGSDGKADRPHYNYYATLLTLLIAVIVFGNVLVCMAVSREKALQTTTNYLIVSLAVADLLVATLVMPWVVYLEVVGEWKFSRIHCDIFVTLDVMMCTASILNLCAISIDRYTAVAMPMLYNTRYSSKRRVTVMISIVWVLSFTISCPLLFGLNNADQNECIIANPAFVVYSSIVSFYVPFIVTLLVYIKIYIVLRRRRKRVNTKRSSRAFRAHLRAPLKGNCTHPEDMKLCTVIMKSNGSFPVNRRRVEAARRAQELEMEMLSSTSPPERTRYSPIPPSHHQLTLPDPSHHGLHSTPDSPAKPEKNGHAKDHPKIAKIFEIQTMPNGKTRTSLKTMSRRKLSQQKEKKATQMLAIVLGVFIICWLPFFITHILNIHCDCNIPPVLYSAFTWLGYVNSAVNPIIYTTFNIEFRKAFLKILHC
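D2 cells co-treated with compound plus 50 nM dopamine (EC20) for 90 min at 37 deg C to detect potentiation. Beta-arrestin recruitment was read as enzyme-fragment luminescence after 1 h at ambient temperature. Full response was set by 57 uM dopamine.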
D2 ag-1: activates the human D2 dopamine receptor; 340,000 tested, 0.53% active; P14416; AID 485358; HEK293 T-REx D2 cells, calcium flux agonist mode; activation, % at 2 µM;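 active = activation over 3 SD above normal in the single-dose calcium agonist read, cut at about 30% in these data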; also: 0% is about no effect
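Tetracycline-induced HEK293 T-REx cells with force-coupled D2 receptor, plated overnight at 30 C, loaded with no-wash calcium dye. After a 10 s baseline, compound was pin-added and calcium flux read kinetically for 180 s; calcium rises flagged agonists.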
D2 ag-2: activates the human D2 dopamine receptor; DiscoveRx PathHunter D2 beta-arrestin, luminescence, 90 min; 100% = 57 uM dopamine signal; activation, % (concentration not given with the values); 360,000 tested, 0.084% active; AID 624465; in the data active = activation above about 40%; inconclusive = between about 15% and that limit
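Agonist mode: compounds alone added to overnight-plated D2 PathHunter cells for 90 min at 37 C, with 57 uM final dopamine (EC100) defining full response. Beta-arrestin recruitment detected by chemiluminescent reagent, read after 1 h at ambient temperature.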
D2 PAM-2: positively modulates the human D2 dopamine receptor allosterically; P14416; HEK293 T-REx D2, calcium flux, EC20 dopamine potentiation; potentiation, % at 10 µM; 340,000 tested, 0.34% active; AID 485347;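 active = potentiation over 3 SD above the plate norm, cut at about 30% in these data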; also: 0% is about no effect
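Potentiation of an EC20 dopamine calcium response measured kinetically over 180 s, after a preceding 180 s compound-only read flagging agonists. Cells: inducible Hek293 Trex D2 line, 4000/well, cultured overnight at 30 C before dye loading.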
D2 antag: D2 dopamine receptor (human) antagonism. P14416. HEK293 TREx D2 cells, calcium flux, dopamine EC80. inhibition, % at 10 µM. 340,000 tested, 2% active; in the data active = inhibition above about 30%; inactive = below that, where a call was filed; also: 0% is about no effect
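Read-out: kinetic calcium fluorescence (1 cycle/s) in inducible HEK293 T-REx D2 cells after an EC80 dopamine addition that followed 180 s compound preincubation. Loss of the dopamine response indicates antagonism.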
Active calls of the source: *; ? = inconclusive; / = not tested or not shown; ! = a repeat was not active.

SMILES | D2 PAM-1 | D2 ag-1 | D2 ag-2 | D2 PAM-2 | D2 antag
COc1ccc(OC)c(C2Nc3c(C)cc(C)cc3-c3cc(C)nn32)c1 (centres undefined) | / | 3.0 | / | -10.7 | /
CC(Oc1ccccc1F)C(=O)N1CCC(c2nc3ccccc3o2)CC1 (centres undefined) | / | -1.1 | / | 10.5 | /
O=c1[nH]c(/C=C/c2ccc3c(c2)OCO3)c([N+](=O)[O-])c(=O)[nH]1 | / | 3.3 | / | -8.5 | -2.9
Cc1c(NC(=O)c2ccc(Br)o2)c(=O)n(-c2ccccc2)n1C | -2.2 | -0.6 | -2.5 | 30.8* | -5.0
Cc1ccc2c(c1)N(C(=O)CCC(=O)NCc1cccc(F)c1)CC(C)O2 (centres undefined) | / | -0.7 | / | 2.7 | /
Cc1nc(Cl)sc1C(=O)Nc1ccccc1Cl | 52.5* | -0.8 | 1.8 | 6.0 | -7.7
COc1ccc(S(=O)(=O)Nc2c(O)ccc3ccccc23)cc1OC | 106.9* | / | ? | / | /
CC(=O)NC1CC2CCCC(C1)N2CC(=O)NCc1ccc(F)cc1 (centres undefined) | 3.5 | 0.0 | -1.4 | -8.1 | 21.7
CCOC(=O)c1c(C)sc(-c2c(-c3ccc(OC)c(F)c3)[nH]c3c2c(=O)[nH]c(=O)n3C)c1O | / | -2.1 | / | 15.7 | /
CC(C)(C)c1nn(-c2ccccc2)c2[nH]c(=O)c(C=O)cc12 | -22.0 | -1.5 | -11.5 | 0.6 | 38.8*
CC1(C)S[C@@H]2[C@H](NC(=O)C(C(=O)O)c3ccccc3)C(=O)N2[C@H]1C(=O)O (some centres undefined) | 5.2 | 1.2 | -5.8 | 7.7 | 32.8*
Brc1ccc(Oc2nnnn2-c2ccccc2)cc1 | -7.5 | -2.7 | -29.5 | -8.2 | 44.7*
COC1=CC(=Cc2c(N)n3nc(CC(=O)N4CCCCC4)sc3nc2=O)C=C(OC)C1=O | 2.5 | 70.4* | -2.6 | 6.7 | -1.5
COc1ccc(Cn2c(-c3ccc(C)cc3)nc3c(c(=O)c4ccccc4n3C)c2=O)cc1 | -11.8 | 0.0 | -2.6 | -3.2 | 37.5*
C/C=C(\C)CN1CCc2cc(OC)c(OC)cc2C1 | -15.3 | 0.4 | 1.3 | 30.8* | -5.3
Nc1cc(OCC(F)(F)F)cc([N+](=O)[O-])c1 | -9.9 | -1.7 | -0.1 | 10.0 | -1.1
Cc1ccccc1OCC(=O)N(Cc1ccc(C(C)C)cc1)C1CCS(=O)(=O)C1 (centres undefined) | / | 0.4 | / | / | /
CCOC(=O)c1c(-c2ccccc2)oc2ccc(N(C(C)=O)S(=O)(=O)c3ccc(CC)cc3)cc12 | / | -0.4 | / | -21.9 | /
CC(C)OCCCNC(=O)C(=O)Nc1ccc2nc3n(c(=O)c2c1)CCCCC3 | / | -0.5 | / | 12.7 | /
CCOC(=O)N1CCN(CCC(=O)Nc2ccc(OC)cc2OC)CC1 | -33.0 | 34.4* | -0.6 | -16.0 | 36.4*
O=C(NC1CCN(Cc2ccccc2)CC1)c1cn(-c2ccccc2)nc1-c1cccnc1 | -28.2 | -0.3 | -2.5 | -0.1 | 74.7*
Cc1ccc(S(=O)(=O)N(CC(=O)N2CCCCC2)c2cccc(C)c2)cc1 | -5.7 | 0.1 | -1.1 | -9.4 | 31.8*
CSc1nsc2nc(=O)c(/C=C3\C(C)=Nc4ccc(C)cc43)c(N)n12 | -5.4 | 1.1 | -4.9 | / | 3.6
O=C(COC(=O)c1ccc(O)cc1)Nc1cc(C(F)(F)F)ccc1Cl | -4.2 | 2.7 | 6.4 | -2.8 | -0.2
Cc1ccc(NC(=O)CN(C)C(=O)c2ccc(COc3ccccc3)cc2)cc1 | -0.4 | -0.5 | -4.6 | -0.9 | -2.4
SMILES | D2 PAM-1 | D2 ag-1 | D2 ag-2 | D2 PAM-2 | D2 antag
O=[N+]([O-])c1cc(-c2nc(-c3ccncc3)no2)cc([N+](=O)[O-])c1 | 95.4* | -0.5 | ? | 2.7 | 6.1
Cc1csc(=O)n1CCC(=O)OCC(=O)Nc1ccc(S(N)(=O)=O)cc1 | 0.5 | -0.8 | -0.3 | 2.2 | 53.9*
O=C(CSc1oc(-c2ccccc2)nc1S(=O)(=O)c1ccc(Br)cc1)c1ccccc1 | / | 1.3 | / | / | /
COc1ccc(NC(=O)c2c(N)c(C(=O)c3ccc(OC)cc3)n3ccccc23)cc1 | / | -0.5 | / | -14.2 | /
C=CCSc1nc(C)c(CC=C)c(=O)[nH]1 | -4.5 | 0.7 | -1.6 | 34.9* | -10.6
O=C(Nc1ccc2c(c1)N(C1CCCC1)C(=O)c1ccccc1S2)c1cccc(F)c1 | / | -0.5 | / | -9.5 | /
CCOC(=O)C1=C(COC(=O)COc2ccc(Br)cc2)NC(=O)NC1C (centres undefined) | 14.8 | -0.3 | 5.8 | -0.5 | 82.5*

Source: PubChem BioAssay
